Screening results deposited in PubChem by several laboratories.
ADAM10 inh: ADAM10 inhibition, QFRET primary screen. O14672. recombinant ADAM10, EDANS/DABCYL FRET peptide cleavage, 3 h. inhibition, % at 7 µM. 0.62% of 370,000 active;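 active = inhibition above a per-campaign cutoff equal to the mean of compounds falling between control-based bounds plus 3 SD, cut at about 20% in these data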;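 also: 0% = DMSO wells while the 100% control is not disclosed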
HGIII-sPLA2 inh: Inhibits HGIII-sPLA2 liposome hydrolysis, primary screen | Q9NZ20 | QFRET BODIPY PC-A2 liposome hydrolysis, fluorescence | inhibition, % at 12.2 µM | 0.56% of 370,000 active | AID 743126;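 active = inhibition above mean plus 3 SD of compounds lying within the high and low control bounds, cut at about 19% in these data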;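 also: 0% = median of test compound wells and 100% = no enzyme DMSO wells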
NR3A LBD binder: modulators (binders) of human NR3A ligand-binding domain; 2.5% of 340,000 active; NR3A LBD differential scanning fluorimetry, Tm shift; 0% = protein alone, 100% = glycine-bound protein; Tm shift relative to glycine control, % at 25 µM;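 active = melting temperature shift of at least 10% of the positive control shift, at one fixed dose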
FAS TE block: blocks the thioesterase domain of human fatty acid synthase | P49327 | 0.67% of 360,000 active | recombinant FAS-TE, OMFH fluorogenic substrate, fluorescence endpoint | inhibition, % at 15 µM;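 active = compounds whose normalised, plate-corrected inhibition of enzyme fluorescence in the single-dose primary screen is 50% or more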;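 also: 0% = DMSO with enzyme and 100% = substrate without enzyme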
ADAM17 inh: inhibitors of human ADAM17. recombinant ADAM17, EDANS/DABCYL FRET peptide cleavage. inhibition, % at 6.95 µM. 0.83% of 370,000 active. AID 720648;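 active = inhibition above the mean of compounds lying between control limits plus 3 SD, set per campaign, cut at about 8.5% in these data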;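 also: 0% = DMSO-only wells as the low control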
Target sequence (P78536 215-824 limits assumed): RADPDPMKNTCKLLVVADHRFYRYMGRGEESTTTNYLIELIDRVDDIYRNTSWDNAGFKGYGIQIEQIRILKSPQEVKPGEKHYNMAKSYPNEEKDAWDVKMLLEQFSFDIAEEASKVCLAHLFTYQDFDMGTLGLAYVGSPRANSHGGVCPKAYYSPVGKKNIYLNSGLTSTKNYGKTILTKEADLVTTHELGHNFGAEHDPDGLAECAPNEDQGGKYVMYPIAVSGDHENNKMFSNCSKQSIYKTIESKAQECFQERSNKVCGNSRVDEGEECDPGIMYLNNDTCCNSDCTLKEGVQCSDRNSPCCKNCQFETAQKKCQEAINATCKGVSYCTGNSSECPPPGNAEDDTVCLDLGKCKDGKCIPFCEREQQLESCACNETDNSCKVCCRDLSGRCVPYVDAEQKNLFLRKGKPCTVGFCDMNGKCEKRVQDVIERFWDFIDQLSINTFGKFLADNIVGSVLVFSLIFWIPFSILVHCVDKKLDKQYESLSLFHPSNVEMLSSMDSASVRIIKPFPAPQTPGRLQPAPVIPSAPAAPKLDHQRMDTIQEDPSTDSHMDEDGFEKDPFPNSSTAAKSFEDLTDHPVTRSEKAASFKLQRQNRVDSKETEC
Starred values were filed as active, the others as inactive; i = inactive; nt = not tested or not shown. In the library only some 4.3% were active in any assay of this set; here they are far more common.

SMILES | ADAM10 inh | HGIII-sPLA2 inh | NR3A LBD binder | FAS TE block | ADAM17 inh
CN=c1scc(-c2ccccc2F)n1/N=C/c1ccc(O)c(O)c1O | 5.0 | 18.6 | 0.1 | 0.9 | 2.3
O=C(NCCc1ccccc1)Nc1cccc(Cl)c1 | -1.7 | 6.8 | 20.0* | 3.0 | 7.1
CC1(C)C2CC[C@]3(C)C(CC=C4[C@@H]5C[C@@](C)(CO)[C@@H](O)C[C@]5(C(=O)O)CC[C@]43C)[C@@]2(C)CC[C@@H]1O (some centres not stated) | nt | nt | -0.5 | -1.9 | nt
Cc1nc(N2CCC(C)CC2)c(C#N)c(C)c1[N+](=O)[O-] | 3.8 | -1.3 | 0.0 | 21.4 | -1.7
Cc1nn2c(N3CCN(C4CCCC4)CC3)cc(C(C)(C)C)nc2c1-c1ccccc1 | -6.4 | 0.9 | 12.7* | 4.8 | -6.1
CC(=O)Nc1ccc2c(c1)C(=O)N(C)[C@H]1CC[C@H](CC(=O)NCc3ccc(F)cc3)O[C@@H]1CO2 | 6.2 | -11.0 | nt | nt | -1.2
C/C(=N\N=C1\NC(=O)C(CC(=O)Nc2ccc(C)c(Cl)c2)S1)C(C)(C)C (configuration not stated) | 6.2 | -19.3 | 19.5* | 32.6 | 1.6
O=C(/C=C/c1cn(-c2ccccc2)nc1-c1ccccc1)Nc1ccc(C(=O)O)cc1 | 4.3 | -12.0 | -1.6 | 23.3 | -4.7
Oc1ccc(CNc2cccnc2)c2cccnc12 | 8.6 | 2.8 | nt | nt | 2.8
COc1cc2[nH]c(=S)nc(NCc3cccc(Cl)c3)c2cc1OC | -24.1 | 6.4 | -14.3 | 13.5 | -7.4
CC(=O)NC1CCCCN(C(C)C)C1=O (configuration not stated) | -1.9 | 0.5 | nt | nt | -5.5
CCOC(=O)C1=C(C)N=c2s/c(=C\c3ccc(C(=O)O)cc3)c(=O)n2C1c1ccc(F)cc1 (configuration not stated) | -3.9 | 2.9 | 2.7 | 10.9 | -4.8
c1ccc(CNc2nc(-c3ccccc3)nc3ccccc23)cc1 | 14.8 | -20.0 | 10.0* | 34.6 | 5.6
CC(=O)Nc1ccc2cc3ccc(NC(C)=O)cc3nc2c1 | i | 1.5 | 10.3* | -12.6 | -407.7
Cc1ccccc1CNC(=O)C1CCC(CNS(=O)(=O)c2cccc3cccnc23)CC1 (configuration not stated) | -0.2 | -7.4 | nt | nt | 1.2
CCCCNC(=S)Nc1ccc(-c2nc3ccc(C)cc3s2)cc1 | i | 5.8 | 31.2* | -6.3 | -312.7
COc1ccc(CNC(=O)c2cc(-c3ccccc3)c(N3CCOCC3)s2)cc1OC | 7.7 | 3.8 | nt | nt | 6.8
COc1ccc(Nc2nc(-c3cccs3)nc3ccccc23)cc1 | -85.4 | -32.9 | 27.4* | 36.6 | -22.8
COc1ccc(NC(=S)N2CCN(c3ccccc3)CC2)c(OC)c1 | 1.3 | 7.4 | -1.2 | -4.6 | -1.2
COc1cc2nc(Nc3ccc(F)cc3)nc(N)c2cc1OC | -7.9 | -2.7 | 9.1 | -0.8 | -9.9
Cc1ccc(NC(=S)c2nc3ccccc3[nH]2)c(C)c1 | 5.6 | 31.2* | -6.4 | 4.4 | 8.9*
COc1ccc2c(Cl)c(C(=O)N/N=C/c3c(C)[nH]c4ccccc34)sc2c1 | 2.1 | -0.1 | 31.7* | 26.6 | 3.0
CCC(Oc1ccccc1)C(=O)Nc1ccccc1C(=O)N1CCOCC1 (configuration not stated) | -1.4 | -1.8 | 12.6* | -5.7 | -0.2
COc1cnn(-c2ccc(C)cc2)c(=O)c1SCc1ccccc1 | 6.1 | -6.4 | -1.0 | 0.8 | -1.6
O=C(N/N=C/c1c[nH]c2c1ccc1ccccc12)c1ccc([N+](=O)[O-])cc1 | 7.8 | 1.5 | 39.1* | -2.1 | 5.8
SMILES | ADAM10 inh | HGIII-sPLA2 inh | NR3A LBD binder | FAS TE block | ADAM17 inh
CC1CCN(Cc2c(C(=O)N/N=C/c3ccccc3O)nnn2-c2nonc2N)CC1 | -7.8 | 5.3 | 0.4 | 44.2 | -3.4
Cc1ccc(C(=O)Nc2cccc(C(=O)N/N=C/c3ccc(O)cc3)c2)cc1 | -0.4 | -12.6 | 10.9* | -1.8 | -0.5
CCN(Cc1nc2cc(Cl)ccc2c(=O)[nH]1)C(=O)COc1ccccc1Cc1ccccc1 | -16.0 | 7.4 | 1.7 | 26.1 | 1.7
Cc1ccc(OCC(=O)Nc2ccc(S(=O)(=O)N3CCCCC3)cc2)c([N+](=O)[O-])n1 | 9.2 | -9.3 | -12.5 | 13.9 | 2.6
CCOC(=O)c1ccc(/C=C2/C=C(c3ccccc3)N(c3ccc(Cl)c(C(=O)O)c3)C2=O)cc1 | -28.2 | -40.0 | 21.3* | 3.6 | -6.4
O=C(NCCCN1CCN(c2ccc(F)cc2)CC1)Nc1ccccc1 | -3.8 | -0.9 | nt | nt | 1.4
O=C(N/N=C/c1c[nH]c2ccc(Br)cc12)c1ccc2c(c1)OCO2 | -3.2 | -5.0 | 31.1* | 18.2 | -3.2
COc1ccc(OCCCC(=O)Nc2cccc([N+](=O)[O-])c2)cc1 | -2.2 | -3.2 | 16.0* | 13.0 | -3.2
Cc1cccc2cc(CN(Cc3cccs3)C(=S)NCC3CCCO3)c(=O)[nH]c12 (configuration not stated) | -9.5 | 17.7 | -0.3 | 3.8 | -3.2
COC(=O)[C@]12C[C@H](CC(=O)N3CCN(C(=O)C4CC4)CC3)C(=O)N(CCC3=CCCCC3)C1=C[C@H](C1CCCC1)O[C@@H]2C | 4.4 | -13.9 | nt | nt | -1.2
Cc1nn(C)c(C)c1C1C(C#N)=C(N)OC2=C1C(=O)CCC2 (configuration not stated) | -2.2 | -2.7 | 11.6* | -14.1 | 0.4
COc1ccc(/C(C)=N/N=C(\C)c2ccc(OC)cc2OC)c(OC)c1 | -3.4 | -1.1 | 12.2* | 1.3 | -1.1
COc1cccc(N2CCN(C(=O)CSc3nc4ncccc4[nH]3)CC2)c1 | -0.7 | 2.3 | nt | nt | 1.0
CC1CCC(=NNS(=O)(=O)c2ccc([N+](=O)[O-])cc2)CC1 (configuration not stated) | -17.5 | 12.7 | 2.0 | 58.0* | -3.9
Cc1ccc2nc(-c3ccc(NS(=O)(=O)c4ccc(F)cc4)cc3)sc2c1 | i | -131.0 | 30.9* | 36.1 | i
COc1ccc(C(=O)CNc2ccccc2Br)cc1 | -9.5 | 9.1 | 17.3* | 23.9 | -2.8
O=C(/C=C/c1ccc(Cl)cc1)N1CCN(c2ccc([N+](=O)[O-])c(N3CCOCC3)c2)CC1 | -6.7 | 11.1 | -6.0 | 34.7 | -2.9
COC(=O)c1cc(C(C)c2ccccc2O)n2ccccc12 (configuration not stated) | i | -3.9 | nt | nt | i
O=[N+]([O-])c1ccc(-c2nc(Nc3ccc(O)cc3)c3ccccc3n2)cc1 | -2.3 | 5.1 | 22.9* | 17.5 | -2.6
Cc1cc(C(=O)N2CCN(S(=O)(=O)c3ccc(C)c(C)c3)CC2)no1 | -0.6 | -3.3 | 52.7* | -1.2 | -1.4
OC[C@@H]1[C@@H](c2ccc(Cl)cc2)C(c2ccc(F)cc2)=NN1c1ccccc1 | i | 12.7 | 29.8* | 30.5 | -485.0
Cc1ccc(CNC(=O)OC(C)(C)C)c(/C=C/S(=O)(=O)NCc2ccc(F)cc2)c1 | 2.3 | -0.8 | nt | nt | 3.5
C=CCn1c(C)cc(C(=O)COC(=O)CNC(=O)c2ccccc2)c1C | -1.5 | 6.2 | 12.6* | -9.1 | -3.3
C=CCNC(=O)c1ccc(-c2nc(-c3ccc(Cl)cc3Cl)cs2)cc1 | -3.6 | 1.0 | -4.9 | -1.4 | -4.0
